Experiment [1] can be described thus: binders of probe aFSTL3 on microarray, primary screen, stem cell growth factor project, biochemical, small-molecule microarray, fluorescence 635/667 (AID 1064).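 Note: measures binding of the biotinylated anti-FSTL3 antibody to printed compounds.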 The conditions noted are these: higher = more signal.
Experiment [2] can be described thus: binders from COS7 lysate, DM2A8 probe, primary screen, torsin A project, cell lysate, small-molecule microarray, fluorescence 635/667 (AID 1065). The conditions noted are these: higher = more signal, COS7 lysate expressing mutant human TOR1A.
A short description of experiment [3]: binders of probe aFGF2 on microarray, primary screen, stem cell growth factor project, biochemical, small-molecule microarray, fluorescence 635/667 (AID 1067).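 Note: measures binding of biotinylated aFGF2 protein to printed compounds on slides; z-score merges feature fluorescence and signal-to-noise across triplicate slides.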 The settings on record: higher = more signal.
Experiment [4] in a line: binders of probe aFGF10 on microarray, primary screen, stem cell growth factor project, biochemical, small-molecule microarray, fluorescence 635/667 (AID 1071).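 Note: score merges 667 nm spot intensity and signal to noise from triplicate slides.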 The conditions noted are these: higher = more signal.
Experiment [5] addresses Neurogenic locus notch homolog protein 2 (Homo sapiens) (UniProt Q04721). The experiment in a line: Notch2 binders on small-molecule microarrays, primary screen, biochemical, small-molecule microarray, 635 nm fluorescence, stem cell growth factors (AID 1073). The settings on record: Notch2 binding, higher = more signal.
Experiment [6] has as its target Pro-neuregulin-1, membrane-bound isoform (Homo sapiens) (UniProt Q02297). In words: NRG1 binders on small-molecule microarrays, primary screen, psychiatric disease protein project, biochemical, small-molecule microarray, fluorescence 635/667 (AID 1075).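 Note: score combines 667 nm spot fluorescence with signal to noise.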 The settings on record: NRG1 binding, 635 nm fluorescence, higher = more signal.
The test system of experiment [7] is Neuregulin-1 EGF-like domain. In words: binders of neuregulin-1 EGF-like domain, primary screen, biochemical, small-molecule microarray, 635 nm fluorescence (AID 1081).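 Note: binding of the protein to compounds printed on small-molecule microarray slides.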 The conditions noted are these: small-molecule microarray binding, higher = more signal.
Experiment [8] can be described thus: FRG1 promoter luciferase signal modulators, primary screen, FRG1 inhibition for FSHD, cell-based, C2C12 myotubes, firefly/Renilla luciferase, luminescence (AID 1084). The settings on record: higher = more signal, called active from +8 up or from −8 down.
Experiment [9] can be described thus: binders of probe aFST on microarray, primary screen, stem cell growth factor project, biochemical, small-molecule microarray, fluorescence 635/667 (AID 1086).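 Note: score merges 667 nm fluorescence with signal-to-noise of each printed compound spot.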 The settings on record: higher = more signal.
A short description of experiment [10]: binders of probe aHhip on microarray, primary screen, stem cell growth factor project, biochemical, small-molecule microarray, fluorescence 635/667 (AID 1087).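 Note: score merges spot fluorescence at 667nm with spot signal to noise ratio.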 The settings on record: higher = more signal.
Experiment [11] deals with PRMT1 (protein arginine N-methyltransferase 1). In words: PRMT1 binders on small-molecule microarrays, primary screen, biochemical, small-molecule microarray, 635 nm fluorescence (AID 1088).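 Note: binding of Prmt1 protein to compounds spotted on small-molecule microarray slides.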 The conditions noted are these: small-molecule microarray binding, higher = more signal.
Experiment [12] can be described thus: yeast growth modulation, basal conditions, primary screen, YJM789 clinical isolate, OD600, 24 h (AID 1089).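 Note: growth of clinical yeast isolate S. cerevisiae YJM 789 seeded 1000 cells per well; test concentration not given here.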 The conditions noted are these: S. cerevisiae YJM789 growth, higher = more signal, called active from +8 up or from −8 down.
Experiment [13] can be described thus: fission yeast growth modulation, primary screen, strain 972, OD600, 24 h, no modulator (AID 1090).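 Note: basal condition with compound alone and no growth modifier present; test concentration not given here.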 The settings on record: S. pombe 972 growth, higher = more signal, called active from +8 up or from −8 down.
Experiment [14] can be described thus: S. cerevisiae growth modulation with rapamycin, primary screen, strain BY4716, OD600, 96 h (AID 1091). Note: test concentration not given here. The settings on record: higher = more signal, called active from +8 up or from −8 down.
In experiment [15] the target is Torsin-1A-interacting protein 2 (Homo sapiens) (UniProt Q8NFQ8). In words: LULL1 binders on small-molecule microarray, primary screen, cell lysate, human LULL1 lysate, 635/667 nm fluorescence (AID 1092).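 Note: probe is lysate of COS7 cells overexpressing human LULL1; score merges per-feature 667 nm fluorescence with signal-to-noise.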 The settings on record: hLULL1 lysate binding, 635 nm fluorescence, higher = more signal.
Sequence of Torsin-1A-interacting protein 2 (Homo sapiens) (Q8NFQ8 whole entry, looked up): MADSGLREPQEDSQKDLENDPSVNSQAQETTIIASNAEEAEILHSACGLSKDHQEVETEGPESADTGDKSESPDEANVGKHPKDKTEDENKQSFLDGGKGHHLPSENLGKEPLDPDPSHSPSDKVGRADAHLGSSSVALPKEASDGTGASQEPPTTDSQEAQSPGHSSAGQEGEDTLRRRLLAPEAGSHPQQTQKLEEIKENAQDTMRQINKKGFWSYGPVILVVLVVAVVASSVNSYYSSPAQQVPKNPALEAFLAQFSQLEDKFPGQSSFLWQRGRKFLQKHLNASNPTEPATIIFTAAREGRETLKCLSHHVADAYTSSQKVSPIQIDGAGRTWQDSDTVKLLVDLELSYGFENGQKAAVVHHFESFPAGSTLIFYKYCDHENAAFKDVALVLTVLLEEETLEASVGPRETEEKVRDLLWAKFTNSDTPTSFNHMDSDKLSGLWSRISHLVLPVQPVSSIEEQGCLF
A short description of experiment [16]: E. coli growth modulation, two-sided OD650, primary screen, E. coli filamentation project, strain DRC41, 24 h (AID 1093).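 Note: MC1000 strain lacking acrAB efflux and sulA so SOS filamentation is blocked; test concentration not given here.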 The conditions noted are these: OD650, 24 h, higher = more signal, called active from +8 up or from −8 down.
A short description of experiment [17]: small-molecule microarray binders of probe aLefty2, primary screen, biochemical, biotinylated probe, 635/667 nm fluorescence (AID 1094).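 Note: score merges spot fluorescence near 667 nm with spot signal-to-noise ratio.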 The settings on record: higher = more signal.
Experiment [18] concerns Noggin (protein binding on small-molecule microarray). The experiment in a line: Noggin binders on small-molecule microarray, primary screen, biochemical, 635/667 nm fluorescence (AID 1095).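 Note: score merges 667 nm feature fluorescence with signal to noise over triplicate slides.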 The settings on record: 635 nm fluorescence, higher = more signal.
For experiment [19], the target named is Neurogenic locus notch homolog protein 3 (Homo sapiens) (UniProt Q9UM47). In words: NOTCH3 binders on small-molecule microarray, primary screen, biochemical, 635/667 nm fluorescence (AID 1096). The settings on record: NOTCH3 binding, 635 nm fluorescence, higher = more signal.
A short description of experiment [20]: small-molecule microarray binders of probe aEGFR, primary screen, biochemical, biotinylated probe, 635/667 nm fluorescence (AID 1097).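 Note: probe is a biotinylated anti-EGFR antibody binding compounds printed on slides; score combines fluorescence near 667 nm and signal to noise of each spot.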 The conditions noted are these: higher = more signal.

The record followed here is PubChem BioAssay.

Calls of active or inactive are those of the source.

Sequence of Neurogenic locus notch homolog protein 2 (Homo sapiens) (Q04721 whole entry, looked up, canonical isoform): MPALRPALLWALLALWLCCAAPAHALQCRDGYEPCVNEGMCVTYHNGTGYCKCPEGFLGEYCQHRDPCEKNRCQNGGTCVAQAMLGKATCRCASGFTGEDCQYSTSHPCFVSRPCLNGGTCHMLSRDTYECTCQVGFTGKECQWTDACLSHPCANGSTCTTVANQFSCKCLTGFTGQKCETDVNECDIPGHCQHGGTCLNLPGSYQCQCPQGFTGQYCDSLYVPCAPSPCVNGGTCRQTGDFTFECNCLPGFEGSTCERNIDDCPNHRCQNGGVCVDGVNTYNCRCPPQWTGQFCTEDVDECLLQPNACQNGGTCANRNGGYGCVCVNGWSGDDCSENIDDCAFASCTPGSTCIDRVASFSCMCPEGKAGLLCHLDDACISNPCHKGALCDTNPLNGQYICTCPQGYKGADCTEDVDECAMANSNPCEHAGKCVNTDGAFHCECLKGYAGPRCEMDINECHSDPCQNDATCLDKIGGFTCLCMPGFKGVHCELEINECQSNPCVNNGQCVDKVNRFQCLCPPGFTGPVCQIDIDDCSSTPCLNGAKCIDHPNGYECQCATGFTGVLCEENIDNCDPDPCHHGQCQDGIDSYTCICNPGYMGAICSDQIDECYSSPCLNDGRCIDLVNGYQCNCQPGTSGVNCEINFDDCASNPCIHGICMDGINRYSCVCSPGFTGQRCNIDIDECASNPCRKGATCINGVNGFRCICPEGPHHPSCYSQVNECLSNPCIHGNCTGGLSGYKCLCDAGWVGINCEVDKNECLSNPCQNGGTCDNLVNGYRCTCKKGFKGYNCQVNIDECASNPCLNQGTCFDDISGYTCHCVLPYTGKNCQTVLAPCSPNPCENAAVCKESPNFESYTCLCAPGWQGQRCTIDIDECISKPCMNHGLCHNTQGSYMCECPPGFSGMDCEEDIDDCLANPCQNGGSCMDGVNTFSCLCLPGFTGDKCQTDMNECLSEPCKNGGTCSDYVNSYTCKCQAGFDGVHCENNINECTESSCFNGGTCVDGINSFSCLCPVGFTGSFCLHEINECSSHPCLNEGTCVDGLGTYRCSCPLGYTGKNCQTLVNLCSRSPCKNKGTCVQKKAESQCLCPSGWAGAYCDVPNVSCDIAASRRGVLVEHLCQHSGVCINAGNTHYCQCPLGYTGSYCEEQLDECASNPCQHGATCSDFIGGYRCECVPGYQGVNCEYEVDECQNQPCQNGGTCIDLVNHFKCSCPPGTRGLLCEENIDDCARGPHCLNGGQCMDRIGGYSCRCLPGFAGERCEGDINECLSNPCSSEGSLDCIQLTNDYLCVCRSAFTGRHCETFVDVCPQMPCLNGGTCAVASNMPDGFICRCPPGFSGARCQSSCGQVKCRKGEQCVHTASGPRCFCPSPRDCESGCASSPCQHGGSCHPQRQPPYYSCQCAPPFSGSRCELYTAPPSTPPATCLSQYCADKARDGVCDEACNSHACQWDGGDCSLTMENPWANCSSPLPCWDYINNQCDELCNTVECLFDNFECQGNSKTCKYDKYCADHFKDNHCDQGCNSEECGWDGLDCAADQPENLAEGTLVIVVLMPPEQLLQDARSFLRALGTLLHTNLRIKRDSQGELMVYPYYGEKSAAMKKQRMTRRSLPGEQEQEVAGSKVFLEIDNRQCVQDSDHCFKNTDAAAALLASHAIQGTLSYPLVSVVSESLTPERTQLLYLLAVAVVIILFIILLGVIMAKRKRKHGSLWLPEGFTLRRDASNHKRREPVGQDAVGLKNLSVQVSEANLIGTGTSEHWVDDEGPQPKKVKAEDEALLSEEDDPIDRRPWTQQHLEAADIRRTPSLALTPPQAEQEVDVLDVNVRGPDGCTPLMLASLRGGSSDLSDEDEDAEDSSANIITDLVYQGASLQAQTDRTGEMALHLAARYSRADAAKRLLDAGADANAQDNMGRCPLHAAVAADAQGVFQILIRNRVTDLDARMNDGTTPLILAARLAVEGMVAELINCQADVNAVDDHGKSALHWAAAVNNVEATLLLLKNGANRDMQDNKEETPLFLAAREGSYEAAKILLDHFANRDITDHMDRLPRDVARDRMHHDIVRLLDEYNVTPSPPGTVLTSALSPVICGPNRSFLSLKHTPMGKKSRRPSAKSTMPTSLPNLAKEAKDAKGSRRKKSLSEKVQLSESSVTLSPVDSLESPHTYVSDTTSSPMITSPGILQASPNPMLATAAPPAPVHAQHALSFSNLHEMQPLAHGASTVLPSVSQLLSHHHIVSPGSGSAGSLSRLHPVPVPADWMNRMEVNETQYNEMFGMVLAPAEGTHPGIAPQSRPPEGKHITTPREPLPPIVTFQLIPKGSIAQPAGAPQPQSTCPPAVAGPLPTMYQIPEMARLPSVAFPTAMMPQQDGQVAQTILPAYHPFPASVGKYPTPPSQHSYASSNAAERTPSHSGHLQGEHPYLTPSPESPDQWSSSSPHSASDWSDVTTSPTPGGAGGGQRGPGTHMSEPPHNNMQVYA
Sequence of Pro-neuregulin-1, membrane-bound isoform (Homo sapiens) (Q02297 whole entry, looked up, the tested form may be a part, canonical isoform): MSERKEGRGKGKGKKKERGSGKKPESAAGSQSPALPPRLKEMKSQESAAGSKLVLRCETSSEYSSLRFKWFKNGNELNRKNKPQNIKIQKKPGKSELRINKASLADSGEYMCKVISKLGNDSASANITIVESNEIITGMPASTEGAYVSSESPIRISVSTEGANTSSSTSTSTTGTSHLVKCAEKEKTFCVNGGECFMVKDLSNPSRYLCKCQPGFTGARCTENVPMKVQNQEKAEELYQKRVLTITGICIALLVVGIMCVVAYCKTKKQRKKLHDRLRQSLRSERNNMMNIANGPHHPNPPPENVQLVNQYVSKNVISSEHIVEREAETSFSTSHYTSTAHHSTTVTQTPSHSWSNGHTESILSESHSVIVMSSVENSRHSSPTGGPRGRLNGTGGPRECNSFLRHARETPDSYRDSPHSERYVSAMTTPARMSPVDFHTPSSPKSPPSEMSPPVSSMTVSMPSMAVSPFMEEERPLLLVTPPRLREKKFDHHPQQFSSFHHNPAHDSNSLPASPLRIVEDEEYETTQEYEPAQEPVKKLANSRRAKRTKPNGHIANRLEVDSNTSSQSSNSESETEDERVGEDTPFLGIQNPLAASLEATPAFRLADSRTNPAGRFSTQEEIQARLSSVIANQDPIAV

Turning to `CN(C)C(=O)[C@@]1(CCC(=O)OC(C)(C)C)COC(c2ccc(OCCCO)cc2)=N1`, the composite z-score in [1] is 0.0486; in experiment [2] it was 0.0295; in experiment [3] it was -0.0598; in [4], 0.448; in experiment [5] it was 0.675; in [6], 1.8. In addition, the composite z-score was 1.41 in experiment [7]; 0.267 in [9]; -0.189 in experiment [10]; 1.32 in experiment [11]; 3.78 in experiment [15]; 0.112 in [17]. In addition, the composite z-score is 0.74 in [18], 0.0673 in experiment [19] and -0.122 in [20]. Also, the z-score is -0.977 (inactive) in [8]; -0.321 (inactive) in experiment [12]; -0.369 (inactive) in experiment [13]; -0.501 (inactive) in experiment [14]; 0.771 (inactive) in experiment [16].
For the compound `C#CCNS(=O)(=O)N(C)C`, the composite z-score was -0.49 in [1]; 0.0943 in experiment [2]; -0.0291 in experiment [3]; 0.276 in [4]; 0.707 in experiment [5]; 0.174 in experiment [6]. For the same compound, the composite z-score in [7] was 0.774; in [9], -0.136; in experiment [10], 0.208; in experiment [11], 0.392; in [15] it was 0.43; in experiment [17] it was -0.139. For the same compound, the composite z-score was 0.4 in [18], 0.579 in experiment [19] and -0.054 in [20]. Moreover, the z-score in [8] is -0.533 (inactive); in experiment [12] it was 1.24 (inactive); in experiment [13], 0.783 (inactive); in experiment [14], 0.689 (inactive); in experiment [16], 0.663 (inactive).
For the compound `NC(=O)[C@H]1[C@@H]2C(=O)O[C@@H](c3ccccc3)[C@@H](c3ccccc3)N2[C@@H](c2ccc(O)cc2)[C@]12C(=O)Nc1ccc(C#CC3(O)CCCCCC3)cc12`, the composite z-score in experiment [1] is 0.0918; in experiment [2] it was 0.417; in experiment [3], -0.0454; in experiment [4], 0.607; in [5], 1.35; in experiment [6] it was 1.5. The composite z-score in [7] came to 1.35; in experiment [9], 0.617; in [10] it was 0.233; in [11], 1.53; in experiment [15] it was 3.22; in experiment [17], 0.0441. Besides, the composite z-score in [18] worked out at 1.2; in experiment [19], 1.03; in [20], 0.0955. Further, the z-score in experiment [8] is -1.46 (inactive); in experiment [12], 0.46 (inactive); in [13], -1.09 (inactive); in experiment [14], 1.33 (inactive); in experiment [16], 0.568 (inactive).
Consider `COc1ccc([Si](C)(C)[C@H]2[C@H](CC(=O)N3CCC[C@H]3CO)O[C@@]3(C(=O)N(Cc4ccc(N5C(=O)c6cccc7cccc5c67)cc4)c4ccccc43)[C@@H]2C)cc1`, for which the composite z-score in experiment [1] was -0.276; in experiment [2], 0.623; in [3] it was -0.071; in [4] it was 0.751; in [5], 0.517; in experiment [6], 0.916. Moreover, the composite z-score is 0.804 in [7]; 0.361 in experiment [9]; -0.221 in experiment [10]; 1.54 in experiment [11]; 2.5 in [15]; -0.057 in [17]. The composite z-score in experiment [18] came out at 1.11; in experiment [19], 1.13; in [20] it was 0.0333. Also, the z-score in experiment [8] was -4.19 (inactive); in experiment [12] it was -0.631 (inactive); in experiment [13], 0.363 (inactive); in [14] it was -0.403 (inactive); in [16], 0.965 (inactive).
On to `CCCCC(=C=CC[C@H](O)c1cccc(OCCO)c1)C[C@H](O)COCc1ccccc1`, for which the composite z-score was -0.0829 in experiment [1]; 0.284 in experiment [2]; -0.112 in [3]; 0.205 in experiment [4]; -0.431 in experiment [5]; -0.491 in [6]. The composite z-score in [7] is 0.794; in [9] it was -0.11; in experiment [10] it was -0.28; in [11], 0.494; in experiment [15], 1.04; in experiment [17], -0.195. Besides, the composite z-score in [18] is -0.0291; in experiment [19], -0.323; in experiment [20] it was -0.154. Also, the z-score in experiment [8] is -0.664 (inactive); in experiment [12], -0.646 (inactive); in [13], -0.586 (inactive); in experiment [14] it was -1.15 (inactive); in experiment [16], 0.338 (inactive).
